For 23 compounds, Potency and outcome results are on record in PubChem BioAssay (Tox21).

Inconclusive results are not listed. Values without a mark were called inactive. The source made the active and inactive calls. Unless noted, the call rests on the fitted dose curve; in most records, active means well fitted curve in the direction sought with a large enough effect in the repeat runs; inconclusive means weak or mixed curves; inactive means no such curve, though single readings can be large; an effect the other way counts as inactive or inconclusive.

Experiment [1] can be described thus: qHTS assay to identify small molecule antagonists of the thyroid receptor (TR) signaling pathway - cell viability counter screen (AID 743064). Further: nearly all actives have a fitted effect of over 50% in size. Further: potency means the concentration at half of the fitted maximal effect. The gist of the method:
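Compounds were tested on GH3.TRE-Luc cells in the presence of T3 at 1 nM final. Following 23.5 h at 37 °C, cell viability was quantified by CellTiter-Fluor.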
For orientation: qHTS replaces the single test concentration by a dilution series.

Experiment [2] has as its system thyroid hormone receptor (rat, GH3 cells). Briefly: qHTS assay to identify small molecule agonists of the thyroid receptor (TR) signaling pathway (AID 743066; calls by dose curve).
The target in experiment [3] is Estrogen receptor (Homo sapiens) (UniProt P03372). Briefly: qHTS assay to identify small molecule antagonists of the estrogen receptor alpha (ER-alpha) signaling pathway (AID 743069; active means well fitted curve in the direction sought with a large enough effect in the signal ratio in the repeat runs, not every such curve was filed as active; the % refers to the signal ratio). The gist of the method: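 Beta-lactamase FRET fluorescence is read after 2 hr at room temperature with LiveBLAzer B/G substrate. Before that, ER-alpha-bla HEK293 cells sit 4 hr after plating, then receive compound plus 17beta-estradiol and incubate 18 hr at 37C.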
Sequence of Estrogen receptor (Homo sapiens) (P03372 whole entry, looked up): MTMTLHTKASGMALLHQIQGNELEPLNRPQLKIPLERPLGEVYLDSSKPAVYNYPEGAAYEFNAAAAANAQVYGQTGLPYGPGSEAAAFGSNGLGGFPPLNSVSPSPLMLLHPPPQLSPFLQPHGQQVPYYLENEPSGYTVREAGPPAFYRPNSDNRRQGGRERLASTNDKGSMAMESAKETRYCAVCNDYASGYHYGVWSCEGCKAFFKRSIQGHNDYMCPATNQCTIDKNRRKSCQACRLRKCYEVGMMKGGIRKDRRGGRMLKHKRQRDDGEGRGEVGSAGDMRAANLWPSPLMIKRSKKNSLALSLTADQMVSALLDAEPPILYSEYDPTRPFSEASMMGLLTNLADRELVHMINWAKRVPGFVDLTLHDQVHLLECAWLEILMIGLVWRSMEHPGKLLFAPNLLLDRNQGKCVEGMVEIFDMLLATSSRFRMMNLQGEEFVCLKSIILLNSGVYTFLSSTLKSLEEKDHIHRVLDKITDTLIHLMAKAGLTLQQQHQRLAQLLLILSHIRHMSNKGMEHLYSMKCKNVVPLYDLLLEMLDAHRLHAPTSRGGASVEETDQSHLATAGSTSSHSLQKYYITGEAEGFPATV

Experiment [4] in a line: qHTS assay to identify small molecule antagonists of the estrogen receptor alpha (ER-alpha) signaling pathway - cell viability counter screen (AID 743074; calls by dose curve;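 further: HEK293 cells carrying ER-alpha-UAS-bla reporter stimulated with 17beta-estradiol; nearly all actives have a fitted effect of over 45% in size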).
The target in experiment [5] is Estrogen receptor (Homo sapiens) (UniProt P03372). Briefly: qHTS assay to identify small molecule agonists of the estrogen receptor alpha (ER-alpha) signaling pathway (AID 743075; calls by dose curve;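 further: HEK293 GripTite cells with ER-alpha and UAS-driven beta-lactamase reporter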).
Experiment [6] shares this target. Briefly: qHTS assay to identify small molecule agonists of the estrogen receptor alpha (ER-alpha) signaling pathway using the BG1 cell line (AID 743079). Further: nearly all actives have a fitted effect of over 20% in size.
A short description of experiment [7]: qHTS assay to identify small molecule antagonists of the estrogen receptor alpha (ER-alpha) signaling pathway using the BG1 cell line - cell viability counter screen (AID 743081).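 Further: compound given together with 17beta-estradiol as the ER stimulus; series mostly up to about 70 µM; nearly all actives have a fitted effect of over 45% in size.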
Another experiment deals with Aromatase (Homo sapiens) (UniProt P11511). Briefly: qHTS assay to identify aromatase inhibitors (AID 743083). Further: series mostly up to about 70 µM; nearly all actives have a fitted effect of over 55% in size.
Sequence of Aromatase (Homo sapiens) (P11511 whole entry, looked up): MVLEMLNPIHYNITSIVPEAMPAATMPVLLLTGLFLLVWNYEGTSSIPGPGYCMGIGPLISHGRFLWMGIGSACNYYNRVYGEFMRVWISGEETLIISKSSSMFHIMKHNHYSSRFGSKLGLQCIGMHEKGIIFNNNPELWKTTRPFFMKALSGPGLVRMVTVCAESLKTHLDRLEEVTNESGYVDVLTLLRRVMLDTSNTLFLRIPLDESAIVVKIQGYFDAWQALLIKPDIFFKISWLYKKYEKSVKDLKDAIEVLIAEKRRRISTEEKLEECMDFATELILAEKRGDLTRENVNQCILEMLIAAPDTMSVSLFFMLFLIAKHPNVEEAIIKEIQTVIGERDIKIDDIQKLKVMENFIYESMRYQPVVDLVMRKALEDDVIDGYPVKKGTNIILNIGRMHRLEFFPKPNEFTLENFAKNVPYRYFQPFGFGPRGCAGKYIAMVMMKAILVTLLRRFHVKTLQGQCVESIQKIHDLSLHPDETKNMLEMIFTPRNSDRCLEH
Experiment [8] is described as follows: qHTS assay to identify small molecule antagonists of the estrogen receptor alpha (ER-alpha) signaling pathway using the BG1 cell line (AID 743080; calls by dose curve;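 further: BG1 cells stimulated with 17beta-estradiol alongside compound; nearly all actives have a fitted effect of over 25% in size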; further: potency means the concentration at half of the fitted maximal effect). The gist of the method: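 Seeding, 24 h rest, compound transfer from DMSO, 17beta-estradiol addition, 21.5 h incubation, CellTiter-Fluor (30 min, 37 C), then ONE-Glo (30 min, room temperature): this sequence was run on BG1-Luc-4E2 reporter cells.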

A short description of experiment [9]: qHTS assay to identify small molecule antagonists of the thyroid receptor (TR) signaling pathway (AID 743065). Further: series mostly up to about 70 µM; nearly all actives have a fitted effect of over 55% in size. The gist of the method: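 GH3.TRE-Luc rat pituitary cells (two TREs driving luciferase) were dosed with compound, then stimulated with 1 nM T3 (final) for 23.5 h at 37 C. ONE-Glo luminescence was the read-out, with CellTiter-Fluor fluorescence as the cytotoxicity counter-screen.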

Take `COc1cc(NS(=O)(=O)c2ccc(N)cc2)nc(OC)n1`: the Potency result (in experiment [1]; in experiment [6]; with Aromatase (Homo sapiens)) was “inactive” each time. For the same compound, the call in [2], in experiment [3], in [4], in [5] and in experiment [7] was inactive.
Regarding `CCCCCCOc1ccccc1C(N)=O`, the Potency entry (in experiment [1]; with Aromatase (Homo sapiens)) was “inactive” each time. Also, the compound was called inactive in experiment [2], in experiment [3], in experiment [4], in [5] and in experiment [7]. The Potency in experiment [8] was 33.5 µM (active).
Consider `CC1=CCC(C(C)C)=CC1`, for which the Potency entry (in experiment [1]; in experiment [6]; in experiment [8]; with Aromatase (Homo sapiens)) was “inactive” throughout. Further, the compound was classed as inactive in [3], in [4], in [5] and in experiment [7].
As for `COCCOC(=O)C1=C(C)NC(C)=C(C(=O)OC(C)C)C1c1cccc([N+](=O)[O-])c1` (stereo not drawn), the Potency entry (in experiment [1]; in experiment [6]; in experiment [8]; with Aromatase (Homo sapiens)) was “inactive” each time. Moreover, the compound was classed as inactive in experiment [2], in [4], in experiment [5] and in [7].
Turning to `C=CC(OCC)OCC`, the Potency result (in experiment [1]; in the experiment with Aromatase (Homo sapiens)) was “inactive” in each case. Also, the outcome in experiment [2], in experiment [4] and in [7] was inactive.
On to `CCOC(=O)/C=C/c1ccccc1`, for which the Potency entry (in experiment [1]; in experiment [6]; in experiment [8]; with Aromatase (Homo sapiens)) was “inactive” in each case. In addition, the compound was called inactive in experiment [2], in [3], in experiment [5] and in [7].
Take `CC(C)CC(C)CC(C)CC(C)COC(=O)c1ccccc1C(=O)OCC(C)CC(C)CC(C)CC(C)C` (stereo not drawn): the Potency entry (in experiment [1]; with Aromatase (Homo sapiens)) was “inactive” each time. The call in experiment [2], in [4] and in experiment [7] was inactive.
In the case of `CCOC(=O)[C@H](CCc1ccccc1)N[C@@H](C)C(=O)N1C(=O)N(C)C[C@H]1C(=O)O`, the Potency entry (in experiment [1]; in experiment [6]; in experiment [8]; with Aromatase (Homo sapiens)) was “inactive” in each case. In addition, the call in experiment [2], in experiment [3], in [4] and in experiment [5] was inactive.
Regarding `CCC(C=O)CC`, the Potency result (in [1]; with Aromatase (Homo sapiens)) was “inactive” in each case. Also, the compound was classed as inactive in [2], in experiment [4] and in [7].
As to `c1ccc2nccnc2c1`, the Potency result (in experiment [1]; in experiment [6]; in experiment [8]; with Aromatase (Homo sapiens)) was “inactive” in each case. In addition, the call in experiment [2], in experiment [3], in [5] and in [7] was inactive.
As for `CCCCCCCCC1CCC(=O)O1` (stereo not drawn), the Potency entry (in [1]; with Aromatase (Homo sapiens)) was “inactive” each time. The result in [2], in [5] and in [7] was inactive.
On to `CCC(C)(CCC(C)C)C(=O)O` (stereo not drawn), for which, in experiment [1], the Potency entry was “inactive”. Also, the compound was called inactive in experiment [2], in [4] and in experiment [7].
On to `CC(N)C(=O)OC(C)(C)Cc1ccc(Cl)cc1` (stereo not drawn), for which the outcome in experiment [2], in experiment [3], in [4], in [5] and in experiment [7] was inactive. Further, the Potency entry (in [6]; in [8]; in the experiment with Aromatase (Homo sapiens)) was “inactive” each time.
For `COc1cc(N)ccc1C`, in experiment [9], the Potency result was “inactive”. Besides, the call in [2], in experiment [4] and in experiment [7] was inactive.
In the case of `Cc1cc(Cl)c(C)cc1Cl`, the Potency entry (in experiment [1]; with Aromatase (Homo sapiens)) was “inactive” in each case. Besides, the compound was classed as inactive in experiment [4] and in [7].
Regarding `O=P(O)(O)OP(=O)(O)O`, in [1], the Potency result was “inactive”. For the same compound, the result in experiment [4] and in experiment [7] was inactive.
Regarding `COc1ccc2c(c1OC)C(=O)O[C@@H]2[C@H]1c2c(cc3c(c2OC)OCO3)CCN1C`, in [1], the Potency is 11.9 µM (active). In addition, the call in [4] was inactive.
Regarding `CC(C)OC(=O)CCCCC(=O)OC(C)C`, the outcome in experiment [2], in experiment [4], in experiment [5] and in [7] was inactive. The Potency result in experiment [6] and in experiment [8] was “inactive” in each case.
Take `COc1cc2c(cc1OC)[C@@H]1CC(=O)[C@@H](CC(C)C)CN1CC2`: the Potency result in experiment [9], in experiment [6] and in experiment [8] was “inactive” throughout. In addition, the call in [2], in experiment [3], in experiment [5] and in experiment [7] was inactive.
As for `N[C@@H](CCC(=O)N[C@@H](CS)C(=O)NCC(=O)O)C(=O)O`, the result in experiment [4] and in [7] was inactive. In addition, the Potency entry in the experiment with Aromatase (Homo sapiens) was “inactive”.
In the case of `O=Cc1ccc(Cl)c(Cl)c1`, the Potency result (in experiment [9]; with Aromatase (Homo sapiens)) was “inactive” throughout. Also, the outcome in [2], in experiment [4] and in [7] was inactive.
As to `COC(=O)c1ccccc1C(=O)c1ccc(OCCN2CCCCC2)cc1`, the result in experiment [2], in [3], in experiment [4], in experiment [5] and in experiment [7] was inactive. Moreover, the Potency result (in experiment [6]; in [8]; in the experiment with Aromatase (Homo sapiens)) was “inactive” in each case.
In the case of `C[C@H](CCC(=O)O)[C@H]1CC[C@H]2[C@@H]3C(=O)C[C@@H]4CC(=O)CC[C@]4(C)[C@H]3CC(=O)[C@]12C`, the outcome in [2], in [3], in experiment [4], in experiment [5] and in [7] was inactive. Further, the Potency result (in [6]; in experiment [8]; with Aromatase (Homo sapiens)) was “inactive” each time.
